Only some compounds are listed: those with a hit (about 1.6% of all), similar ones and a draw of the others.
KCNQ2 inh – inhibitors of rat KCNQ2 potassium channel | O88943 | CHO-K1 KCNQ2, FluxOR thallium flux, 20 min; active compounds read low | B-score at 10 µM | hit rate 1.1% among 310,000;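 active means fluorescence ratio B-score at most minus 3 library SDs, with starting brightness B-score within 2 library SDs, cut at about -5.5 in these data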
KCNQ2 enhance – potentiators of rat KCNQ2 potassium channel; CHO-K1 KCNQ2, FluxOR thallium flux fluorescence; active compounds read high; B-score at 10 µM; hit rate 0.54% among 310,000; AID 2239;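 active means fluorescence ratio B-score at least 3 SD of library B-scores, with initial fluorescence B-score within 3 of them, cut at about 5.3 in these data; same plate scores as AID 2156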;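 further: B-score of peak minus minimum over baseline fluorescence ratio after K+ and Tl+ stimulus; positive B-score means potentiation of KCNQ2 with more thallium influx and brighter signal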
* hit, by the source's call; i = inactive; nt = no result given.

SMILES | KCNQ2 inh | KCNQ2 enhance
COc1cccc(/C=N/NC(=O)c2c(-c3ccccc3)noc2C)c1OC | -7.3* | -7.3
Cc1ccc(C(=O)Nc2ccc(C(=O)N/N=C/c3ccc(C)o3)cc2)cc1 | i | 0.72
Cc1ccccc1CNC(=O)C(=O)NCCC1CCCCN1S(=O)(=O)c1ccccc1 (stereo not drawn) | i | nt
Cc1ccccc1NC(=O)c1c(C)nc(SCC(=O)OCc2ccccc2)c(C#N)c1-c1ccc(F)cc1 | -7* | -7
Cc1cccc(CSc2nnc(-c3cccs3)n2Cc2ccco2)c1 | -6.1* | -6.1
Cc1ccc(NC(=O)/C=C\C(=O)O)c([N+](=O)[O-])c1 | i | nt
COc1cccc(CN2C(=NC(=O)CCC3CCCC3)SC3CS(=O)(=O)CC32)c1 (stereo not drawn) | i | nt
Cc1ccc(S(=O)(=O)N2CCCCC2)cc1C(=O)OC1CCCCC1=O (stereo not drawn) | i | nt
OC(c1cc(-c2ccc(Cl)cc2)nc2ccccc12)C1CCCCN1 (stereo not drawn) | -7.3* | -7.3
Cc1ccc2c(CN3C(=O)NC4(CCCCC4)C3=O)cc(=O)oc2c1C | -6.6* | -6.6
COc1ccc(-c2nnn(CC(=O)N(CC(=O)NC3CCCC3)c3ccccc3F)n2)cc1OC | i | nt
CCOC(=O)c1c(NC(=S)Nc2ccccc2)sc2c1CC(C)(C)SC2 | i | nt
O=C(CN1C(=O)NC2(CCCc3ccccc32)C1=O)NC1CCCCC1 (stereo not drawn) | i | 0.14
O=[N+]([O-])c1ccc(CN2CCC(Cc3ccccc3)CC2)cc1 | i | 0.36
Nc1cc(N)nc(SCC(=O)NCCC2=CCCCC2)n1 | i | 0.09
COc1ccc(CCNCc2ccc(OCC(=O)N3CCCCC3)c(OC)c2)cc1OC | i | nt
O=C(Nc1ccccc1F)C1CC1c1ccccc1 (stereo not drawn) | i | 4.2
CS(=O)(=O)N1CCN(Cc2cc(=O)n3ccsc3n2)CC1 | i | 1.1
CCOC(=O)CCc1c(C)nc2c(c(C)nn2C(C)(C)C)c1C | -7.8* | -7.8
Cc1ccccc1COn1nnc2ccc(S(=O)(=O)N3CCOCC3)cc21 | -6.7* | -6.7
CCC(C)n1c(NC(=O)c2ccccc2)c(C#N)c2nc3ccccc3nc21 (stereo not drawn) | i | nt
O=C(Nc1ccccc1C(=O)NC(Cc1ccccc1)C(=O)NC1CCCCC1)c1ccccc1 (stereo not drawn) | -7.2* | -7.2
CC(C)N(CCNC(=O)c1nn(Cc2ccccc2)c(=O)c2ccccc12)C(C)C | i | 0.17
c1ccc2c(OCCCN3CCCCCC3)cccc2c1 | i | 0.29
Oc1ccccc1CNc1ccc(Br)cn1 | i | nt
SMILES | KCNQ2 inh | KCNQ2 enhance
CC(=O)Cn1nnc2sc3c(c2c1=O)CCC(C(C)(C)C)C3 (stereo not drawn) | i | nt
Cc1ccc(CCC(=O)NCc2ccccc2)o1 | i | 1.3
COc1cccc(CNc2nnnn2C)c1 | i | 0.78
Cc1cc(Cl)ccc1OCC(=O)NCCCCc1ccccc1 | -6.3* | -6.3
Cc1ccc(OC(=O)CCNC(=O)c2ccccc2Cl)c(Br)c1 | i | nt
CCc1ccc(NC(=O)CSc2nncn2-c2cccnc2)cc1 | i | 0.38
COC(=O)[C@H](C)NC(=O)COc1ccccc1 | i | 0.29
O=C(O)CCCCCNC(=O)c1cccc(Br)c1 | i | nt
Cc1nc2c(sc(=S)n2Cc2ccco2)c(=O)n1CC(=O)Nc1cc(F)ccc1F | i | nt
O=C(O)CCCC(=O)Nc1ccccc1Oc1ccccc1 | i | nt
CC(=O)Nc1ccc(NC(=O)CC23CC4CC(CC(C4)C2)C3)cc1 | i | 2.2
COc1cccc(C2C=C(c3ccc(Br)s3)Nc3ncnn32)c1OC (stereo not drawn) | -6.6* | -6.6
CCCCc1nnc(NC(=O)C(C)Sc2nc(O)c(Cc3ccccc3)c(=O)[nH]2)s1 (stereo not drawn) | i | 0.18
CCc1ccc(C2=NN(C(=O)CCC(=O)O)C(c3cccs3)C2)cc1 (stereo not drawn) | i | nt
O=C(Nc1ccccc1C(=O)Nc1ccccc1C(=O)O)c1ccccc1 | -5.9* | -5.9
O=C(NNC1=C(C(=O)C(F)(F)F)CCC1)c1cccc(O)c1 | i | 4.4
COc1ccccc1OCCNC(=O)CNC(=O)c1ccc2c(c1)OCO2 | i | 0.26
Nc1c(-c2ccccc2)c(CSc2nc3ccccc3[nH]2)nn1-c1cccc(Cl)c1 | -5.6* | -5.6
COc1ccccc1C(=O)Nc1nnc(-c2ccc(F)cc2)s1 | i | nt
COc1c(S(=O)(=O)N2CCN(C(=O)c3ccco3)CC2)ccc(Cl)c1Cl | i | 0.13
c1ccc(Nc2scc(-c3ccccc3)[n+]2Cc2ccco2)cc1 | -6.4* | -6.4
O=C1CC2c3ccccc3C1C1C(=O)N(Cc3ccccc3)C(=O)C21 (stereo not drawn) | i | 1.3
COc1ccc(CN(C(=O)CSc2nnc(-c3ccc(F)cc3)o2)c2ccc(F)cc2)cc1 | i | nt
CCOC(=O)C1CCCN(C(=O)C2CCN(S(=O)(=O)c3c(C)noc3/C=C/c3ccccc3F)CC2)C1 (stereo not drawn) | i | nt
COc1cccc(CN(C(=O)c2ccc([N+](=O)[O-])cc2)C2CCS(=O)(=O)C2)c1 (stereo not drawn) | i | nt
SMILES | KCNQ2 inh | KCNQ2 enhance
CC(C)C[C@H](NC(=O)C1CCN(C(=O)[C@H](Cc2ccccc2)NC(=O)OC(C)(C)C)CC1)C(=O)O | i | 0.07
O=C(c1cccs1)c1no[n+]([O-])c1C(=O)c1cccs1 | -14* | -14
CC(C)[C@@H]1CC[C@@H](C)c2c(-c3ccccc3)n[nH]c21 | -7.2* | -7.2
Cn1c(CNC(=O)CCNC(=O)c2ccccc2F)cc(=O)n(C)c1=O | i | nt
O=C1CC[C@@H](OCc2ccccc2)CCN1CC[C@H](Sc1ccccc1)c1ccccc1 | i | nt
O=C(NCCCN1CCCC1=O)c1cc(-c2cccnc2)nc2ccc(Cl)cc12 | -6.5* | -6.5
CSCCC(NC(=O)c1ccc(Cl)cc1Cl)C(=O)OCC(N)=O (stereo not drawn) | i | nt
Cc1ccc(S(=O)(=O)NCc2ccccc2)cc1C(=O)N1CC(C)CC(C)C1 (stereo not drawn) | -6* | -6
CCOC(=O)CSc1nnc(Cc2ccccc2)n1-c1cccc(Cl)c1 | i | nt
O=C(CN1CCCCCC1)Nc1ccc(Oc2ccccc2)cc1 | i | 9*
Cc1ccc(C)c2[nH]c(=O)c(CN(Cc3ccco3)C(=O)Nc3ccccc3)cc12 | -5.6* | -5.6
CC1CN(C(C)C(=O)NC(c2ccccc2)c2ccccc2)CC(C)O1 (stereo not drawn) | i | 0.19
CCC(=O)Nc1nc2ccccc2n1CCN1CCOCC1 | i | nt
Cc1ccc2nc(-c3ccc(N4C(=O)CC(N5CCN(CCO)CC5)C4=O)cc3)sc2c1 (stereo not drawn) | -6.3* | -6.3
Cc1nc(SCC(=O)NC(C)(C)C)c2c(-c3cccs3)csc2n1 | -6.2* | -6.2
COc1ccc(S(=O)(=O)N2CCCC2C(=O)NCc2ccccc2Cl)cc1 (stereo not drawn) | i | nt
CCN(CC)S(=O)(=O)c1ccc(N2CCOCC2)c(NC(=O)COc2ccc(Cl)cc2)c1 | -6.6* | -6.6
